# The full ranking holds about 16,000 sequences; the median of “rpm ratio (pull-down/input)” is about 0.94, and the highest 2% start at about 1.7. This excerpt belongs to a sample that is enriched for the highest values.
# Biological target: T1, MBP-FoxP1dN (Mus musculus, UniProt P58462 326-579)
# T1 sequence: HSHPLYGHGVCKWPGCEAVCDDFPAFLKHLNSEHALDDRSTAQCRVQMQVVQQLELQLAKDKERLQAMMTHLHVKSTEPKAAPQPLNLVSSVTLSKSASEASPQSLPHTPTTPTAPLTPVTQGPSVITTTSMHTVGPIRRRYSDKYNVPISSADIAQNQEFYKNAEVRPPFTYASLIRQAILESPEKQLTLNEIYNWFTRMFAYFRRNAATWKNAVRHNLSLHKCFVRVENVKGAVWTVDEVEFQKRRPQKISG
# Experiment: PD-seq (MBP pull-down with sequencing); 20 mM Tris-HCl pH 7.5, 100 mM NaCl, 1.5 mM MgCl2, 0.4 uM protein, 0.1 uM dsDNA library, 30 min, room temperature, amylose pull-down; high values mean tight binding
# Conditions: protein: recombinant; tags: His6-MBP; chain copies: 2; dsDNA, one strand shown
# How it was run: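 The N-terminus-lacking fragment of mouse FoxP3 or FoxP1 carried a His6-MBP tag and was expressed in E. coli. At 0.4 µM it was incubated with 0.1 µM Klenow-filled degenerate double-stranded DNA library for 30 min at room temperature in Tris pH 7.5 buffer with NaCl and MgCl2, and complexes were caught on amylose resin, washed three times, released with proteinase K, PCR-barcoded and Illumina-sequenced. Binding is reads-per-million enrichment of pull-down over input with replicates pooled.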
row,Sequence,binding signal
1,GATGATTGTTCTCCCAGCTGATGAATTTGCTATGTCGAGTAAACAAATTTTCCTAATCTTTCTGTTCAAGCGCCATCTAC,1.06 RPM ratio (pull-down/input)
2,GATGATTGTTCTCCCAGCTGATGAATTGAGGTAGTCGAGTAAACAAATTTTCCTAATCTTTCTGTTCAAGCGCCATCTAC,0.86 RPM ratio (pull-down/input)
3,GATGATTGTTCTCCCAGCTGATGAATTTTCTGTATCGAGTAAACAAATTTTCCTAATCTTTCTGTTCAAGCGCCATCTAC,1.08 RPM ratio (pull-down/input)
4,GATGATTGTTCTCCCAGCTGATGAATTAAACAAATCGAGTAAACAAATTTTCCTAATCTTTCTGTTCAAGCGCCATCTAC,2.02 RPM ratio (pull-down/input)
5,GATGATTGTTCTCCCAGCTGATGAATTGGCTATATCGAGTAAACAAATTTTCCTAATCTTTCTGTTCAAGCGCCATCTAC,0.923 RPM ratio (pull-down/input)
6,GATGATTGTTCTCCCAGCTGATGAATTGTCATCATCGAGTAAACAAATTTTCCTAATCTTTCTGTTCAAGCGCCATCTAC,1.34 RPM ratio (pull-down/input)
7,GATGATTGTTCTCCCAGCTGATGAATTGTAATTATCGAGTAAACAAATTTTCCTAATCTTTCTGTTCAAGCGCCATCTAC,1.54 RPM ratio (pull-down/input)
8,GATGATTGTTCTCCCAGCTGATGAATTATCTTTCTCGAGTAAACAAATTTTCCTAATCTTTCTGTTCAAGCGCCATCTAC,0.948 RPM ratio (pull-down/input)
9,GATGATTGTTCTCCCAGCTGATGAATTGTTATGTTCGAGTAAACAAATTTTCCTAATCTTTCTGTTCAAGCGCCATCTAC,2.01 RPM ratio (pull-down/input)
10,GATGATTGTTCTCCCAGCTGATGAATTATAGACATCGAGTAAACAAATTTTCCTAATCTTTCTGTTCAAGCGCCATCTAC,1.21 RPM ratio (pull-down/input)
11,GATGATTGTTCTCCCAGCTGATGAATTTTGTTAGTCGAGTAAACAAATTTTCCTAATCTTTCTGTTCAAGCGCCATCTAC,1.82 RPM ratio (pull-down/input)
12,GATGATTGTTCTCCCAGCTGATGAATTCATTGCATCGAGTAAACAAATTTTCCTAATCTTTCTGTTCAAGCGCCATCTAC,1.24 RPM ratio (pull-down/input)
13,GATGATTGTTCTCCCAGCTGATGAATTATGGTTTTCGAGTAAACAAATTTTCCTAATCTTTCTGTTCAAGCGCCATCTAC,1.24 RPM ratio (pull-down/input)
14,GATGATTGTTCTCCCAGCTGATGAATTTTATATTTCGAGTAAACAAATTTTCCTAATCTTTCTGTTCAAGCGCCATCTAC,1.07 RPM ratio (pull-down/input)
15,GATGATTGTTCTCCCAGCTGATGAATTTTGTCTCTCGAGTAAACAAATTTTCCTAATCTTTCTGTTCAAGCGCCATCTAC,0.968 RPM ratio (pull-down/input)
16,GATGATTGTTCTCCCAGCTGATGAATTAGAAGCTTCGAGTAAACAAATTTTCCTAATCTTTCTGTTCAAGCGCCATCTAC,0.996 RPM ratio (pull-down/input)
17,GATGATTGTTCTCCCAGCTGATGAATTTGTAACATCGAGTAAACAAATTTTCCTAATCTTTCTGTTCAAGCGCCATCTAC,1.45 RPM ratio (pull-down/input)
18,GATGATTGTTCTCCCAGCTGATGAATTTCAAACATCGAGTAAACAAATTTTCCTAATCTTTCTGTTCAAGCGCCATCTAC,1.18 RPM ratio (pull-down/input)
19,GATGATTGTTCTCCCAGCTGATGAATTTGTATTATCGAGTAAACAAATTTTCCTAATCTTTCTGTTCAAGCGCCATCTAC,2.13 RPM ratio (pull-down/input)
20,GATGATTGTTCTCCCAGCTGATGAATTGTGTGCCTCGAGTAAACAAATTTTCCTAATCTTTCTGTTCAAGCGCCATCTAC,1.14 RPM ratio (pull-down/input)
21,GATGATTGTTCTCCCAGCTGATGAATTCAGGTTCTCGAGTAAACAAATTTTCCTAATCTTTCTGTTCAAGCGCCATCTAC,0.857 RPM ratio (pull-down/input)

row,Sequence,binding signal
1,GATGATTGTTCTCCCAGCTGATGAATTATCTATATCGAGTAAACAAATTTTCCTAATCTTTCTGTTCAAGCGCCATCTAC,1.14 RPM ratio (pull-down/input)
2,GATGATTGTTCTCCCAGCTGATGAATTGTCATTATCGAGTAAACAAATTTTCCTAATCTTTCTGTTCAAGCGCCATCTAC,1.31 RPM ratio (pull-down/input)
3,GATGATTGTTCTCCCAGCTGATGAATTCTATTCATCGAGTAAACAAATTTTCCTAATCTTTCTGTTCAAGCGCCATCTAC,0.915 RPM ratio (pull-down/input)
4,GATGATTGTTCTCCCAGCTGATGAATTGAGTTCGTCGAGTAAACAAATTTTCCTAATCTTTCTGTTCAAGCGCCATCTAC,0.82 RPM ratio (pull-down/input)
5,GATGATTGTTCTCCCAGCTGATGAATTTTTGCTATCGAGTAAACAAATTTTCCTAATCTTTCTGTTCAAGCGCCATCTAC,1.21 RPM ratio (pull-down/input)
6,GATGATTGTTCTCCCAGCTGATGAATTGTCGTTGTCGAGTAAACAAATTTTCCTAATCTTTCTGTTCAAGCGCCATCTAC,1.38 RPM ratio (pull-down/input)
7,GATGATTGTTCTCCCAGCTGATGAATTATAGTAGTCGAGTAAACAAATTTTCCTAATCTTTCTGTTCAAGCGCCATCTAC,0.985 RPM ratio (pull-down/input)
8,GATGATTGTTCTCCCAGCTGATGAATTTTTAATATCGAGTAAACAAATTTTCCTAATCTTTCTGTTCAAGCGCCATCTAC,1.24 RPM ratio (pull-down/input)
9,GATGATTGTTCTCCCAGCTGATGAATTTATATTGTCGAGTAAACAAATTTTCCTAATCTTTCTGTTCAAGCGCCATCTAC,2.36 RPM ratio (pull-down/input)
10,GATGATTGTTCTCCCAGCTGATGAATTGGTTTGTTCGAGTAAACAAATTTTCCTAATCTTTCTGTTCAAGCGCCATCTAC,1.13 RPM ratio (pull-down/input)
11,GATGATTGTTCTCCCAGCTGATGAATTCCTGTTTTCGAGTAAACAAATTTTCCTAATCTTTCTGTTCAAGCGCCATCTAC,2.04 RPM ratio (pull-down/input)
12,GATGATTGTTCTCCCAGCTGATGAATTAATAACATCGAGTAAACAAATTTTCCTAATCTTTCTGTTCAAGCGCCATCTAC,2.02 RPM ratio (pull-down/input)
13,GATGATTGTTCTCCCAGCTGATGAATTTACTGTTTCGAGTAAACAAATTTTCCTAATCTTTCTGTTCAAGCGCCATCTAC,1.35 RPM ratio (pull-down/input)
14,GATGATTGTTCTCCCAGCTGATGAATTGAATTTATCGAGTAAACAAATTTTCCTAATCTTTCTGTTCAAGCGCCATCTAC,1.05 RPM ratio (pull-down/input)
15,GATGATTGTTCTCCCAGCTGATGAATTCCGTAAATCGAGTAAACAAATTTTCCTAATCTTTCTGTTCAAGCGCCATCTAC,1.2 RPM ratio (pull-down/input)
16,GATGATTGTTCTCCCAGCTGATGAATTTTACAAATCGAGTAAACAAATTTTCCTAATCTTTCTGTTCAAGCGCCATCTAC,1.1 RPM ratio (pull-down/input)
17,GATGATTGTTCTCCCAGCTGATGAATTATAAATATCGAGTAAACAAATTTTCCTAATCTTTCTGTTCAAGCGCCATCTAC,2.01 RPM ratio (pull-down/input)
18,GATGATTGTTCTCCCAGCTGATGAATTGAATTGATCGAGTAAACAAATTTTCCTAATCTTTCTGTTCAAGCGCCATCTAC,0.941 RPM ratio (pull-down/input)
19,GATGATTGTTCTCCCAGCTGATGAATTCGGGATTTCGAGTAAACAAATTTTCCTAATCTTTCTGTTCAAGCGCCATCTAC,0.851 RPM ratio (pull-down/input)
20,GATGATTGTTCTCCCAGCTGATGAATTAATGTTATCGAGTAAACAAATTTTCCTAATCTTTCTGTTCAAGCGCCATCTAC,1.95 RPM ratio (pull-down/input)
21,GATGATTGTTCTCCCAGCTGATGAATTGCTATTATCGAGTAAACAAATTTTCCTAATCTTTCTGTTCAAGCGCCATCTAC,1.8 RPM ratio (pull-down/input)

row,Sequence,binding signal
1,GATGATTGTTCTCCCAGCTGATGAATTGACATAATCGAGTAAACAAATTTTCCTAATCTTTCTGTTCAAGCGCCATCTAC,1.63 RPM ratio (pull-down/input)
2,GATGATTGTTCTCCCAGCTGATGAATTTTTTGCCTCGAGTAAACAAATTTTCCTAATCTTTCTGTTCAAGCGCCATCTAC,0.956 RPM ratio (pull-down/input)
3,GATGATTGTTCTCCCAGCTGATGAATTTCGTTATTCGAGTAAACAAATTTTCCTAATCTTTCTGTTCAAGCGCCATCTAC,1.01 RPM ratio (pull-down/input)
4,GATGATTGTTCTCCCAGCTGATGAATTTCCTGTTTCGAGTAAACAAATTTTCCTAATCTTTCTGTTCAAGCGCCATCTAC,0.949 RPM ratio (pull-down/input)
5,GATGATTGTTCTCCCAGCTGATGAATTTAGTGAATCGAGTAAACAAATTTTCCTAATCTTTCTGTTCAAGCGCCATCTAC,0.958 RPM ratio (pull-down/input)
6,GATGATTGTTCTCCCAGCTGATGAATTTCGAGTTTCGAGTAAACAAATTTTCCTAATCTTTCTGTTCAAGCGCCATCTAC,0.851 RPM ratio (pull-down/input)
7,GATGATTGTTCTCCCAGCTGATGAATTAAGCGCATCGAGTAAACAAATTTTCCTAATCTTTCTGTTCAAGCGCCATCTAC,1.27 RPM ratio (pull-down/input)
8,GATGATTGTTCTCCCAGCTGATGAATTGTTTCTCTCGAGTAAACAAATTTTCCTAATCTTTCTGTTCAAGCGCCATCTAC,1.33 RPM ratio (pull-down/input)
9,GATGATTGTTCTCCCAGCTGATGAATTTTATTGTTCGAGTAAACAAATTTTCCTAATCTTTCTGTTCAAGCGCCATCTAC,2.31 RPM ratio (pull-down/input)
10,GATGATTGTTCTCCCAGCTGATGAATTGAATGGTTCGAGTAAACAAATTTTCCTAATCTTTCTGTTCAAGCGCCATCTAC,0.852 RPM ratio (pull-down/input)
11,GATGATTGTTCTCCCAGCTGATGAATTTATTTCCTCGAGTAAACAAATTTTCCTAATCTTTCTGTTCAAGCGCCATCTAC,1.3 RPM ratio (pull-down/input)
12,GATGATTGTTCTCCCAGCTGATGAATTGACGAACTCGAGTAAACAAATTTTCCTAATCTTTCTGTTCAAGCGCCATCTAC,1.03 RPM ratio (pull-down/input)
13,GATGATTGTTCTCCCAGCTGATGAATTGTTTGTATCGAGTAAACAAATTTTCCTAATCTTTCTGTTCAAGCGCCATCTAC,2.64 RPM ratio (pull-down/input)
14,GATGATTGTTCTCCCAGCTGATGAATTGCGCCCCTCGAGTAAACAAATTTTCCTAATCTTTCTGTTCAAGCGCCATCTAC,0.966 RPM ratio (pull-down/input)
15,GATGATTGTTCTCCCAGCTGATGAATTCCTTTATTCGAGTAAACAAATTTTCCTAATCTTTCTGTTCAAGCGCCATCTAC,0.944 RPM ratio (pull-down/input)
16,GATGATTGTTCTCCCAGCTGATGAATTGCAGCAATCGAGTAAACAAATTTTCCTAATCTTTCTGTTCAAGCGCCATCTAC,1.33 RPM ratio (pull-down/input)
17,GATGATTGTTCTCCCAGCTGATGAATTTCGTTAATCGAGTAAACAAATTTTCCTAATCTTTCTGTTCAAGCGCCATCTAC,0.996 RPM ratio (pull-down/input)
18,GATGATTGTTCTCCCAGCTGATGAATTTGATGTTTCGAGTAAACAAATTTTCCTAATCTTTCTGTTCAAGCGCCATCTAC,1.16 RPM ratio (pull-down/input)
19,GATGATTGTTCTCCCAGCTGATGAATTAGAAAGGTCGAGTAAACAAATTTTCCTAATCTTTCTGTTCAAGCGCCATCTAC,0.826 RPM ratio (pull-down/input)
20,GATGATTGTTCTCCCAGCTGATGAATTGGCCTTCTCGAGTAAACAAATTTTCCTAATCTTTCTGTTCAAGCGCCATCTAC,0.772 RPM ratio (pull-down/input)
21,GATGATTGTTCTCCCAGCTGATGAATTTTTGGTATCGAGTAAACAAATTTTCCTAATCTTTCTGTTCAAGCGCCATCTAC,1.09 RPM ratio (pull-down/input)

# From paper PMC12820563, “FoxP3 forms a head-to-head dimer in vivo and stabilizes its multimerization on adjacent microsatellites”
